Molecules are shown by their SMILES. Hit rate of the full screen: of about 320,000 compounds, about 1,300 (0.41%) were called active. Only a selection was taken, and actives are over-represented in it overall. Unmarked numbers belong to inactive results.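 Rule for the calls: active = percent inhibition above the average of all tested compounds plus 3 SD, set per screening campaign (cut at about 16% in these data); inactive = the rest.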

This is an account of results in PubChem BioAssay AID434962 (The Scripps Research Institute Molecular Screening Center, 2010).

Insulin-degrading enzyme (Homo sapiens), sequence (P14735 whole entry, looked up): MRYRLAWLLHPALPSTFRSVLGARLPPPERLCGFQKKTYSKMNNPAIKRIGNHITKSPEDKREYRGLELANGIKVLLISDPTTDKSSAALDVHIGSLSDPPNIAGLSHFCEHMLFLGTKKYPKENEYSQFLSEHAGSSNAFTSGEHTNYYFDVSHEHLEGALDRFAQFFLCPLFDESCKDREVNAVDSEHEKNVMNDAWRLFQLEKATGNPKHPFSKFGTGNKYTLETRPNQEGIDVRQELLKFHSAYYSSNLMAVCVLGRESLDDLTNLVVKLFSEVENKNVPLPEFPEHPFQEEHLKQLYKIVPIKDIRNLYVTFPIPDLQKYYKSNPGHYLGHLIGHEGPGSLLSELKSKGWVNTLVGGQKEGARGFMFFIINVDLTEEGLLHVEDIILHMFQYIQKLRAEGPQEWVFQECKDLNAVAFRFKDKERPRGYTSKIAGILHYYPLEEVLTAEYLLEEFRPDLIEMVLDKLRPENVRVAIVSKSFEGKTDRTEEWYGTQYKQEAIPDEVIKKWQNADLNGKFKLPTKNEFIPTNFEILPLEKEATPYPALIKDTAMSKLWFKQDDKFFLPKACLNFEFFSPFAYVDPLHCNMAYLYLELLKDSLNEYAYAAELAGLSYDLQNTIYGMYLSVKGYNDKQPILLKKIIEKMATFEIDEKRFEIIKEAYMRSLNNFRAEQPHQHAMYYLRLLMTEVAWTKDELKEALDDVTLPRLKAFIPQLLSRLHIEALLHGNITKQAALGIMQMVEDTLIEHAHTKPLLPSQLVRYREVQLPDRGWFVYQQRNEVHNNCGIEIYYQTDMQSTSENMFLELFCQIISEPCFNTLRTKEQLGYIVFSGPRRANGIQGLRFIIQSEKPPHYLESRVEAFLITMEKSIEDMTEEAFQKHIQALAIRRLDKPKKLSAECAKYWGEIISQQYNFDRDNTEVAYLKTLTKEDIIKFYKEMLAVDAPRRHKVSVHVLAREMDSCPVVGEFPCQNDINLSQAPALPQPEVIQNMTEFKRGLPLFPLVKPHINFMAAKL

The assay concerns the target Insulin-degrading enzyme (Homo sapiens) (UniProt P14735). The assay is described as follows: human IDE inhibitors in live cells, primary screen, fluorescence polarization, HEK cells, FAbetaB substrate (AID 434962).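 Note: IDE supplied by intact live HEK cells; FP after avidin binding of uncleaved biotin substrate so inhibition keeps polarization high; 0% = DMSO wells and 100% = 60 µM reference IDE inhibitor Ii1.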 The following applies: FAbetaB cleavage, at 5.59 µM, active compounds read high. (In general: In fluorescence polarisation assays a small probe gives low polarisation when free and higher when bound to something large.)
Usually inhibition stands for the drop in the measured response relative to a control, in per cent. Turning to `COc1cc(/C=C2\C(=N)N3N=C(CC(=O)N4CCOCC4)SC3=NC2=O)cc(OC)c1OC`, the inhibition is -4.67%.

As to `CCOC(=O)c1csc(NC(=O)c2ccc(S(=O)(=O)N3CCCC3)cc2)n1`, the inhibition was 0.72%.

In the case of `N#C/C(=C\c1ccc(-c2cccc([N+](=O)[O-])c2)o1)C(=O)NCCN1CCOCC1`, the inhibition was -0.08%.

Take `O=C(O)c1cc(S(=O)(=O)NC2CCCc3ccccc32)ccc1O` (stereo not given): the inhibition is -0.45%.

Regarding `CC1=CC2=NC(=O)/C(=C/c3coc4ccccc4c3=O)C(=N)N2O1`, the inhibition was 62.1% (active).

On to `O=C(Cn1nnc2ccccc2c1=O)Nc1cc(C(F)(F)F)ccc1N1CCOCC1`, for which the inhibition is 6.97%.

Turning to `CCOC(=O)c1cc(NC(=O)c2ccc(Cl)cc2)c(=O)oc1-c1ccccc1`, the inhibition is 1.63%.

In the case of `COc1cc(C(=O)Nc2cc(C(F)(F)F)ccc2-n2cncn2)cc(OC)c1OC`, the inhibition was -10.1%.

For `N#C/C(=C\c1ccc(O)c(O)c1)C(=O)NCc1ccccc1`, the inhibition is 30.2% (active).

With `Cc1nc2ccccc2c(=O)n1NC(=O)c1ccccc1`, the inhibition was 7.25%.

`N#C/C(=C\c1ccc(N2CCOCC2)o1)C(=O)N1CCOCC1`: the inhibition was 20.9% (active).

In the case of `Cc1nn(C)cc1C(=O)Nc1ccccc1Br`, the inhibition was 2.37%.

As for `FC(F)(F)Oc1ccc(-c2cn3cccnc3n2)cc1`, the inhibition is 6.48%.

`CC1C(=O)Nc2ccc(S(=O)(=O)N3CCN(c4ccccc4F)CC3)cc2NC1=O` (stereo not given): the inhibition was 1.3%.

As to `Cc1ccc(CC(=O)N(C)CC(=O)N(CC(C)C)c2c(N)n(CC(C)C)c(=O)[nH]c2=O)cc1C`, the inhibition was -2.63%.

With `CC1C=CCC2C(=O)N(c3cccc(C(=O)N4CCCCCC4)c3)C(=O)C12` (stereo not given), the inhibition is -1.29%.

On to `CCOC(=O)CNc1nc(Cl)nc(Nc2ccc(OC)cc2OC)n1`, for which the inhibition is -1.6%.

In the case of `O=C(O)c1ccccc1C(=O)NC1=NN(c2ccccc2)CC1`, the inhibition is -0.6%.

`CC(C)OCCCNC(=S)N1CCC(C(=O)c2ccc3c(c2)OCCO3)CC1`: the inhibition was 7.22%.

For the compound `O=C(/C=C/c1ccccc1)Oc1coc(CSc2ncccn2)cc1=O`, the inhibition was 4.39%.

On to `CCN(CC)c1ccc2cc(C(N)=O)/c(=N\NC(=O)c3ccncc3)oc2c1`, for which the inhibition was 64.9% (active).

For the compound `COc1ccc(NS(=O)(=O)c2cc3c(cc2C)N(C(C)=O)CCO3)cc1`, the inhibition was 2.34%.

In the case of `CCN1CCN(C(=O)C2CCCN(S(=O)(=O)c3ccc(OC)c(OC)c3)C2)CC1` (stereo not given), the inhibition is -5.73%.

As for `O=C(COc1ccc(S(=O)(=O)N2CCOCC2)cc1Cl)N1CCOCC1`, the inhibition is 0.54%.

With `Cn1c2ccccc2c2cc(/C=C(\NC(=O)c3ccccc3)C(=O)NCC(=O)O)ccc21`, the inhibition was 32.5% (active).

With `Cc1cc([N+](=O)[O-])c(N2CCC[C@@H]2C(=O)O)c([N+](=O)[O-])c1`, the inhibition is 3.34%.

In the case of `O=C(NNS(=O)(=O)c1c(F)cc(F)c(Cl)c1F)C12CC3CC(CC(C3)C1)C2`, the inhibition is -2.1%.

As to `Cc1ccc(NC2CCCN(C(=O)CCC3(C)CC3)C2)cc1C` (stereo not given), the inhibition was 2.09%.

Regarding `FC(F)(F)c1ccc2c3n(nc2c1)CCN=C3c1ccc(Cl)cc1`, the inhibition is 1.01%.

Turning to `CN(C(=O)c1cccc(NC(=O)Cc2cccc([N+](=O)[O-])c2)c1)C1CCCCC1`, the inhibition is -2.48%.
